The nature of assay [1]: ATG_CRE_CIS: Attagene CIS-FACTORIAL HepG2 Assay for human cAMP Responsive Element (CRE) binding protein 3 (AID 2282926). To be noted: HepG2 CRE cis-reporter, Attagene multiplexed mRNA; actives raise or lower the signal. In short, it runs like this: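 Human liver HepG2, transient MRTU transfection, 24 h compound exposure. Total RNA → oligo(dT) RT → PCR → 6-FAM primer extension → HpaI cut → CE. Activity called both directions vs DMSO.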

For assay [2], the target named is CCAAT/enhancer-binding protein beta (Homo sapiens) (UniProt P17676). Nature of the assay: ATG_C_EBP_CIS: Attagene CIS-FACTORIAL HepG2 Assay for human CCAAT/Enhancer Binding Protein (C/EBP) beta (AID 2282927). To be noted: HepG2 Attagene cis-factorial transcription factor reporter; actives raise or lower the signal. In short, it runs like this:
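Transiently transfected HepG2 (MRTU library, endogenous TF-driven promoters); 24 h dosing; total RNA → oligo(dT) RT → PCR → 6-FAM primer extension → HpaI digest → CE; fit bidirectionally vs DMSO.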

Assay [3] can be described thus: ATG_CMV_CIS: Attagene CIS-FACTORIAL HepG2 Assay for human CMV (Internal Marker) (AID 2282928).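 Note: endpoint acts as a background internal control marker rather than a target.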 Conditions: HepG2 CMV promoter reporter, transcription factor profiling; actives raise or lower the signal. In short, it runs like this:
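CMV internal-marker background readout in transiently transfected HepG2 cells bearing cis-regulated reporter units. Reporter mRNA is measured 24 h after dosing by RT-PCR and capillary electrophoresis, with bidirectional fitting against DMSO.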

A short description of assay [4]: ATG_DR4_LXR_CIS: Attagene CIS-FACTORIAL HepG2 Assay for human Liver X Receptor (LXR), DR4 submotif (AID 2282929). Conditions: HepG2 Attagene DR4 cis-reporter, mRNA transcription; actives raise or lower the signal. In short, it runs like this: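 HepG2 cells transiently transfected with cis-promoter-driven multiplexed reporter units (DR4 element) were dosed for 24 h. Reporter mRNA was quantified by RT-PCR, fluorescent primer extension, HpaI digestion and capillary electrophoresis; bidirectional fitting versus DMSO baseline.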

The nature of assay [5]: ATG_AP_1_CIS: Attagene CIS-FACTORIAL HepG2 Assay for human Activator Protein 1 (AP-1) (AID 2282931). To be noted: HepG2 Attagene cis-factorial AP-1 reporter mRNA; actives raise or lower the signal. In short, it runs like this:
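HepG2 cells transiently transfected with cis-element-driven multiplex reporter units; 24 h compound exposure. Reporter mRNA quantified by RT-PCR, FAM-labelled fragments resolved by capillary electrophoresis; bidirectional fit versus DMSO baseline.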

The nature of assay [6]: ATG_AP_2_CIS: Attagene CIS-FACTORIAL HepG2 Assay for human Activator Protein 2 (AP-2) (AID 2282932). To be noted: HepG2 AP-2 cis-reporter, Attagene transcription factor profiling; actives raise or lower the signal. In short, it runs like this:
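Multiplexed mRNA reporter assay in HepG2: cis-regulated units report endogenous factor activity after 24 h treatment. Fluorescence from capillary electrophoresis of RT-PCR products gives the signal, with DMSO as baseline.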

Assay [7] is described as follows: ATG_BRE_CIS: Attagene CIS-FACTORIAL HepG2 Assay for human Bone Morphogenetic Protein (BMP) Response Element (BRE) (AID 2282933). To be noted: HepG2 BMP response element reporter, Attagene transcription factor profiling; actives raise or lower the signal. In short, it runs like this:
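After a 24 h chemical treatment, transiently transfected HepG2 cells were lysed for RNA; reporter transcripts were quantified by fluorescent RT-PCR and capillary electrophoresis, normalised to DMSO.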

For assay [8], the target named is Transcription factor E2F1 (Homo sapiens) (UniProt Q01094). Nature of the assay: ATG_E2F_CIS: Attagene CIS-FACTORIAL HepG2 Assay for human E2F Transcription Factor 1 (AID 2282935). To be noted: HepG2 Attagene cis-reporter, E2F reporter RNA transcripts; actives raise or lower the signal. In short, it runs like this: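 Measures reporter transcript levels via RT-PCR with capillary electrophoresis detection in HepG2 cells harboring cis-regulated reporter units; 24 h post-dose; bidirectional curve fitting with DMSO as baseline.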

A short description of assay [9]: ATG_E_Box_CIS: Attagene CIS-FACTORIAL HepG2 Assay for human Enhancer Box (E-box) (AID 2282936). To be noted: HepG2 E-box cis-reporter transcription, actives raise or lower the signal. In outline:
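First, HepG2 cells receive multiple cis-regulated reporter constructs by transient transfection. Next, chemicals are applied for 24 h. Finally, reporter mRNA is quantified via RT-PCR and capillary electrophoresis, with DMSO as baseline.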

A short description of assay [10]: ATG_M_61_CIS: Attagene CIS-FACTORIAL HepG2 Assay for M61 Transcription Factor (Internal Marker) (AID 2282937). Conditions: HepG2 Attagene CIS-FACTORIAL M61 internal marker reporter; actives raise or lower the signal. In short, it runs like this:
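HepG2 cells transiently transfected with cis-element-driven multiple reporter transcription units, dosed for 24 h. Reporter mRNA measured by RT-PCR, 6-FAM primer-extension labelling, HpaI digestion and capillary electrophoresis; bidirectional fit versus DMSO baseline.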

Assay [11] is described as follows: ATG_EGR_CIS: Attagene CIS-FACTORIAL HepG2 Assay for human Early Growth Response 1 (EGR1) (AID 2282938). Conditions: HepG2 Attagene CIS-FACTORIAL EGR reporter mRNA; actives raise or lower the signal. In short, it runs like this: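 HepG2 cells transiently transfected with cis-promoter-driven multiplexed reporter transcription units; reporter mRNA measured 24 h after compound dosing by RT-PCR, 6-FAM primer extension, HpaI digestion and capillary electrophoresis. Bidirectional fit versus DMSO baseline.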

Assay [12] can be described thus: ATG_Ets_CIS: Attagene CIS-FACTORIAL HepG2 Assay for human Erythroblast Transformation Specific (ETS) (AID 2282941). Conditions: HepG2 ETS cis-reporter transcription, actives raise or lower the signal. In outline:
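HepG2 cells transfected with multiple cis-regulated reporter units measuring endogenous ETS-driven transcription, 24 h after dosing. Reporter mRNA quantified by RT-PCR with capillary electrophoresis; bidirectional fit relative to DMSO.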

Assay [13] is described as follows: ATG_FoxO_CIS: Attagene CIS-FACTORIAL HepG2 Assay for human Forkhead box O (FoxO) (AID 2282943). Conditions: HepG2 Attagene cis-reporter, FoxO element, mRNA; actives raise or lower the signal. In outline:
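Read-out: fluorescence of 6-FAM-labelled reporter cDNA fragments resolved by capillary electrophoresis. Transiently transfected HepG2 cells were dosed for 24 h; activity fitted in both directions relative to DMSO controls.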

Assay [14] in a line: ATG_GATA_CIS: Attagene CIS-FACTORIAL HepG2 Assay for human GATA Binding Protein (AID 2282944). Conditions: HepG2 GATA cis-element reporter, Attagene multiplex mRNA; actives raise or lower the signal. In short, it runs like this:
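Measures endogenous transcription factor-driven reporter mRNA in HepG2 cells transiently carrying cis-regulated constructs. 24 h dosing; RNA via oligo(dT) reverse transcription, PCR, HpaI digestion, capillary electrophoresis; fitted relative to DMSO.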

The nature of assay [15]: ATG_GLI_CIS: Attagene CIS-FACTORIAL HepG2 Assay for human Zinc Finger Protein GLI1 (AID 2282945). Conditions: HepG2, Attagene cis-factorial reporter mRNA, GLI element; actives raise or lower the signal. In short, it runs like this: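 Transiently transfected HepG2 cells report endogenous transcription factor activity via cis-element-driven reporter units. After 24 h compound exposure, reporter mRNA was measured by RT-PCR with capillary electrophoresis; bidirectional fitting against DMSO baseline.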

Assay [16] can be described thus: ATG_ISRE_CIS: Attagene CIS-FACTORIAL HepG2 Assay for human Interferon Regulatory Factor 1 (IRF1) binding to an Interferon-Stimulated Response Element (ISRE) (AID 2282948). Conditions: HepG2 ISRE cis-reporter (Attagene), mRNA transcription readout; actives raise or lower the signal. In short, it runs like this:
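Transiently transfected HepG2 cells carrying cis-element reporter units, dosed 24 hours. Reporter mRNA quantified by RT-PCR, fluorescent primer extension, HpaI digestion and capillary electrophoresis. Bidirectional fitting relative to DMSO.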

Assay [17] can be described thus: ATG_M_32_CIS: Attagene CIS-FACTORIAL HepG2 Assay for M32 Transcription Factor (Internal Marker) (AID 2282949).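 Note: background control marker of the multiplexed CIS panel rather than a real target.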 Conditions: HepG2 Attagene cis-factorial M32 reporter, mRNA; actives raise or lower the signal. In short, it runs like this: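 Following 24 h chemical exposure of HepG2 cells transiently expressing cis-promoter reporter constructs, reporter transcript levels were determined by RT-PCR with fluorescent labelling and capillary electrophoresis, then fitted bidirectionally against DMSO.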

The nature of assay [18]: ATG_M_06_CIS: Attagene CIS-FACTORIAL HepG2 Assay for M06 Transcription Factor (Internal Marker) (AID 2282950). To be noted: HepG2 Attagene CIS-FACTORIAL M06 internal marker reporter; actives raise or lower the signal. In short, it runs like this: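 One of many multiplexed endpoints: HepG2 reporter mRNA after 24 h dosing, detected by RT-PCR and capillary electrophoresis fluorescence; gain or loss of signal analysed against DMSO.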

Assay [19] concerns the target Paired box protein Pax-6 (Homo sapiens) (UniProt P26367). In words: ATG_Pax6_CIS: Attagene CIS-FACTORIAL HepG2 Assay for human Paired Box 6 (PAX6) (AID 2282956). Conditions: HepG2 CIS-FACTORIAL PAX6 reporter transcription, RNA readout; actives raise or lower the signal. In outline: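 HepG2 cells transiently transfected with cis-promoter-driven multiplexed reporter units sensing endogenous transcription factor activity; 24 h chemical exposure. Reporter mRNA quantified by RT-PCR, 6-FAM labelling, HpaI digestion and capillary electrophoresis; bidirectional fit versus DMSO baseline.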

A short description of assay [20]: ATG_PXRE_CIS: Attagene CIS-FACTORIAL HepG2 Assay for human Pregnane X Receptor Element (PXRE) (AID 2282957). Conditions: HepG2 Attagene CIS-FACTORIAL PXRE reporter, mRNA; actives raise or lower the signal. In short, it runs like this:
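Transfect HepG2 with MRTUs (cis promoter elements); dose chemical, incubate 24 h; isolate RNA, RT with oligo(dT), PCR, 6-FAM label, HpaI cut, CE. Gain/loss fit vs DMSO.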

SMILES strings stand for the structures. The source made the active and inactive calls. Rule for the calls: active = hit-call score of the fitted dose curve at least 0.9, where 1 is the maximum; inactive = score below 0.9.

Transcription factor E2F1 (Homo sapiens), sequence (Q01094 whole entry, looked up): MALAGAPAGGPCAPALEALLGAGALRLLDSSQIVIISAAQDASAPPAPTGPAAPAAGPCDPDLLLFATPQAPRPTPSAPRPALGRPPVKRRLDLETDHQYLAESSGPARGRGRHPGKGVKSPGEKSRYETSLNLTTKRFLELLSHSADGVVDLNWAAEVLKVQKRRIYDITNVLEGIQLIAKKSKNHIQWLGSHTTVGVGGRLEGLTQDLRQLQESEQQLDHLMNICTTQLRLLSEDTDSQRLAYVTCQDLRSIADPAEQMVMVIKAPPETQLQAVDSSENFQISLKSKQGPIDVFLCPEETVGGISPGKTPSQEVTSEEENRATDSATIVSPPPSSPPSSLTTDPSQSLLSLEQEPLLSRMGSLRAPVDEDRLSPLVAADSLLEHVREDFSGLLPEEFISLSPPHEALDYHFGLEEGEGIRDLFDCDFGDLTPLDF
Paired box protein Pax-6 (Homo sapiens), sequence (P26367 whole entry, looked up): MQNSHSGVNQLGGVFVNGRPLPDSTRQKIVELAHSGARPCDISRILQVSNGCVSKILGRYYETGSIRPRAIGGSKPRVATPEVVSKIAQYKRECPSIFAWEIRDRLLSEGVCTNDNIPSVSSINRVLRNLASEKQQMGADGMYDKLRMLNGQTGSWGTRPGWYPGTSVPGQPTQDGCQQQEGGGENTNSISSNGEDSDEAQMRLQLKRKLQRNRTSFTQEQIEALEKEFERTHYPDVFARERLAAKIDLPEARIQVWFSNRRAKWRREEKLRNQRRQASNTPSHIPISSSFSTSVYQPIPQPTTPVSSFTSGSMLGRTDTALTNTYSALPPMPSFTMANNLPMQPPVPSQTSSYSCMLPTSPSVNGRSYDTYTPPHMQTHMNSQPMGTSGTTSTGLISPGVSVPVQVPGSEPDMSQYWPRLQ
CCAAT/enhancer-binding protein beta (Homo sapiens), sequence (P17676 whole entry, looked up): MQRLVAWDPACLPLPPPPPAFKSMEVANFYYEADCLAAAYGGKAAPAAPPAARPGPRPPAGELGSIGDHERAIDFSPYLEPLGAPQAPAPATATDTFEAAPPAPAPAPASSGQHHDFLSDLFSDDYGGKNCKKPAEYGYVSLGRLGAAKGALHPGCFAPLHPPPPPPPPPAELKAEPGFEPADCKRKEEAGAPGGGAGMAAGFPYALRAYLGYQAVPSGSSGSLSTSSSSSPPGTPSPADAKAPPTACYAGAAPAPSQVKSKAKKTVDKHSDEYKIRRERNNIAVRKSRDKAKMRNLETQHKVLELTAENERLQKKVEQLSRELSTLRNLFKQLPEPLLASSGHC

`c1ccc2c(c1)Oc1ccccc1S2`: the result in assay [1], in [2], in [3], in assay [5], in assay [6] and in assay [7] was inactive. Besides, the result in [8], in assay [10], in [11], in assay [12], in [13] and in assay [14] was inactive. In addition, the result in assay [16], in assay [17], in [18], in [19] and in [20] was inactive. Besides, the AC50 in assay [4] is 171 µM (active); in assay [9] it was 57.3 µM (active); in [15], 173 µM (active).

For `CCCCCCC(O)CCCCCCCCCCC(=O)OC` (stereo not given), the result in assay [1], in [2], in assay [3], in assay [4], in assay [5] and in assay [6] was inactive. Moreover, the compound was classed as inactive in assay [7], in assay [8], in assay [9], in [10], in [11] and in assay [12]. The outcome in assay [13], in assay [14], in assay [15], in [16], in [17] and in assay [18] was inactive. Besides, the call in assay [19] was inactive. Further, the concentration at half-maximal activity (AC50) in [20] was 27.5 µM (active).

In the case of `OCCOCCOCCOCCOCCO`, the compound was classed as inactive in [1], in assay [2], in assay [3], in assay [4], in assay [5] and in assay [6]. Besides, the compound was classed as inactive in [7], in assay [8], in assay [9], in [10], in assay [11] and in assay [12]. Moreover, the result in [13], in assay [14], in [15], in assay [16], in [17] and in assay [18] was inactive. Moreover, the compound was called inactive in [19] and in assay [20].

Consider `O=C(CC(C(=O)OC1CCCCC1)S(=O)(=O)O)OC1CCCCC1` (stereo not given), for which the compound was called inactive in [1], in [2], in assay [3], in assay [4], in [5] and in assay [6]. Moreover, the outcome in [7], in assay [8], in assay [9], in assay [10], in assay [11] and in assay [12] was inactive. Also, the compound was classed as inactive in [13], in [14], in [15], in assay [16], in [17] and in assay [18]. Further, the outcome in assay [19] was inactive. Further, the AC50 in assay [20] is 9.51 µM (active).

One may read the AC50 as the midpoint of the concentration-response curve, whichever way the signal moves.

The record behind these values is PubChem BioAssay (EPA / NIEHS).
